# According to publication PMC7862700, “An all-to-all approach to the identification of sequence-specific readers for epigenetic DNA modifications on cytosine”:
# What was measured:
# Test in all cases: DAPPL (digital affinity profiling via proximity ligation, sequencing); 10 mM Tris-HCl pH 7.5, 50 mM NaCl, 1 mM DTT, 4% glycerol, room temperature, 30 min; GST-TFs on glutathione beads, 16-mer random dsDNA library, 0.1% formaldehyde crosslink after washing; high values mean tight binding
# FEV = target: T1, FEV (Homo sapiens, UniProt Q99581 1-238); details: protein: recombinant; tags: N-terminal GST; dsDNA, one strand shown
# T1 sequence: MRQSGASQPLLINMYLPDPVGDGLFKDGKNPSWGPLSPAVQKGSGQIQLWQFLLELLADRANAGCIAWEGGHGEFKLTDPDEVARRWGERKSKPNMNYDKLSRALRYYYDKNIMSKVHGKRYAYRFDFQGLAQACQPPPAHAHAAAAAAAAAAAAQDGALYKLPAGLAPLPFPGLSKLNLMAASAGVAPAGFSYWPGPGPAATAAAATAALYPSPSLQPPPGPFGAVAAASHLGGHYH
# Outline: (§1)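 Yeast served to express human transcription factors as GST fusions, which were then captured on glutathione beads and labelled with DNA barcodes. Pooled with a tag-only sample, they were incubated with 200 nmole of a 16-mer random double-stranded DNA library for 30 min at room temperature in Tris/NaCl/DTT/glycerol buffer, washed, crosslinked with 0.1% formaldehyde, ligated by proximity, amplified by PCR and sequenced. Dividing each hexamer's read frequency for a factor by its frequency for the tag-only sample gives the binding signal.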
# ETV5 = ETV5 (Homo sapiens, UniProt P41161 1-510); details: protein: recombinant; tags: N-terminal GST; dsDNA, one strand shown
# Outline: as §1
# HSF1 = HSF1 (Homo sapiens, UniProt Q00613 1-529); details: protein: recombinant; tags: N-terminal GST; chain copies: 3; dsDNA, one strand shown
# Outline: as §1
# SPIC = target: T2, SPIC (Homo sapiens, UniProt Q8N5J4 1-248); details: protein: recombinant; tags: N-terminal GST; dsDNA, one strand shown
# T2 sequence: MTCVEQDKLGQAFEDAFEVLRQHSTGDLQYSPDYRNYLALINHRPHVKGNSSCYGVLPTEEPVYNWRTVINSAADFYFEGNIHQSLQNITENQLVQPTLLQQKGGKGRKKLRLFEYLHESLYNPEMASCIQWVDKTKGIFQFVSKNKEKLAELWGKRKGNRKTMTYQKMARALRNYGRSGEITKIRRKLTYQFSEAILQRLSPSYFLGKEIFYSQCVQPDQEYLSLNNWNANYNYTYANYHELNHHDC
# Outline: as §1
# ELF4 = ELF4 (Homo sapiens, UniProt Q99607 1-663); details: protein: recombinant; tags: N-terminal GST; dsDNA, one strand shown
# Outline: as §1
# ELK4 = target: T3, ELK4 (Homo sapiens, UniProt P28324-2 1-405); details: protein: recombinant; tags: N-terminal GST; dsDNA, one strand shown
# T3 sequence: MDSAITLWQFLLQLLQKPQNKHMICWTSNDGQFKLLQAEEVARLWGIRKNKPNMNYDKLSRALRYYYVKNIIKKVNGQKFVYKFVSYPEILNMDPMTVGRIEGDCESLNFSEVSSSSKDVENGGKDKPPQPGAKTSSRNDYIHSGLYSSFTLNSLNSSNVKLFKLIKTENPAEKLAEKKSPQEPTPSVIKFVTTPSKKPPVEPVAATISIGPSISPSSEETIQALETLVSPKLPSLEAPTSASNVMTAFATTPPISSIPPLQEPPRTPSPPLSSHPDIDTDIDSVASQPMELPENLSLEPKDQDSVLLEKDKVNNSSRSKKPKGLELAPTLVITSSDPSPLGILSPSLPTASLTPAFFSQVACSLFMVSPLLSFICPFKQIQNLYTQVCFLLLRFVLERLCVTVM
# Outline: as §1
# ETV2 = target: T4, ETV2 (Homo sapiens, UniProt O00321 1-342); details: protein: recombinant; tags: N-terminal GST; dsDNA, one strand shown
# T4 sequence: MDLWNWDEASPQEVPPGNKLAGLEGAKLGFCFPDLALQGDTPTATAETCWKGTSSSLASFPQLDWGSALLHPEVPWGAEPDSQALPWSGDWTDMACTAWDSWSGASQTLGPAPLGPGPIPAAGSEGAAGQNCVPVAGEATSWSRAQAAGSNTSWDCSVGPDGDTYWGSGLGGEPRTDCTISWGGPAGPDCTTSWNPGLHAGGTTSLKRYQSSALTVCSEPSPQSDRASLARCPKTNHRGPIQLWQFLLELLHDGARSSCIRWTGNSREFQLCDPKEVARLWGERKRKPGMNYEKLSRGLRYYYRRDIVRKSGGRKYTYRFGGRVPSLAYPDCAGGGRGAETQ
# Outline: as §1
# ELF3 = target: T5, ELF3 (Homo sapiens, UniProt P78545 1-371); details: protein: recombinant; tags: N-terminal GST; dsDNA, one strand shown
# T5 sequence: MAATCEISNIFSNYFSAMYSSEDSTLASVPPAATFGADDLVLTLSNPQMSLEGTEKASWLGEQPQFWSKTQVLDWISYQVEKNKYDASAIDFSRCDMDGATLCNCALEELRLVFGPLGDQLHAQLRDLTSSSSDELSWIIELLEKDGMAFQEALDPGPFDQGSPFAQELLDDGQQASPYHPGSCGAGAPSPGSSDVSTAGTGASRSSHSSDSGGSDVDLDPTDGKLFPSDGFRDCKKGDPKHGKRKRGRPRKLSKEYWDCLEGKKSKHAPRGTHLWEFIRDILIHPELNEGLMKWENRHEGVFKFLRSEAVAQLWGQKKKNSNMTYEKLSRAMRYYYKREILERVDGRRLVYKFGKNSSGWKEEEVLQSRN
# Outline: as §1
# CRX = CRX (Homo sapiens, UniProt O43186 1-299); details: protein: recombinant; tags: N-terminal GST; dsDNA, one strand shown
# Outline: as §1
# ETV1 = ETV1 (Homo sapiens, UniProt P50549 1-477); details: protein: recombinant; tags: N-terminal GST; dsDNA, one strand shown
# Outline: as §1
# ERF = target: T6, ERF (Homo sapiens, UniProt P50548 1-548); details: protein: recombinant; tags: N-terminal GST; dsDNA, one strand shown
# T6 sequence: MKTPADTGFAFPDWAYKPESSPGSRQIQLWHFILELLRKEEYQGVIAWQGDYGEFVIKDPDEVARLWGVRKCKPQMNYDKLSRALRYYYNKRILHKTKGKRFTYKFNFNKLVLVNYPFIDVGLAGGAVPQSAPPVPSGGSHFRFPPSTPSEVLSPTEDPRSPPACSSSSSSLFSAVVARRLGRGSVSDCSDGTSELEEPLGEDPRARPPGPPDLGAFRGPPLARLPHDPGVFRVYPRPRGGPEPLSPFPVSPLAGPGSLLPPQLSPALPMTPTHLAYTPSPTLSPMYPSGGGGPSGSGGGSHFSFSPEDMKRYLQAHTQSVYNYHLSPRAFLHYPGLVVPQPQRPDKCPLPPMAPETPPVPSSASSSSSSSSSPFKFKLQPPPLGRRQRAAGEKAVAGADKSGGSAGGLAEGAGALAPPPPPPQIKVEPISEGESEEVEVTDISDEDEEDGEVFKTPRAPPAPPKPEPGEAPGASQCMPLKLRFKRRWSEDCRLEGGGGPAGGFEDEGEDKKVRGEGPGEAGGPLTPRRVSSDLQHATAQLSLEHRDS
# Outline: as §1
# ETV3L = target: T7, ETV3L (Homo sapiens, UniProt Q6ZN32 1-361); details: protein: recombinant; tags: N-terminal GST; dsDNA, one strand shown
# T7 sequence: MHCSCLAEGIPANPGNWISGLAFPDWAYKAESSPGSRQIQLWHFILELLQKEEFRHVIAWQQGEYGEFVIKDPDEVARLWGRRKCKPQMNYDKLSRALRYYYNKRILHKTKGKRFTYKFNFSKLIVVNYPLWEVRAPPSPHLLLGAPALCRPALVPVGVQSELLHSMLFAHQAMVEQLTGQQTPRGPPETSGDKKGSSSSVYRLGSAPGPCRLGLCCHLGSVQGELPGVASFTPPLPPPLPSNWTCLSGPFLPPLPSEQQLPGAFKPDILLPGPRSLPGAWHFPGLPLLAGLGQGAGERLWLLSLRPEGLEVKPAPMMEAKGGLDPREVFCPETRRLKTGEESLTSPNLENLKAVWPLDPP
# Outline: as §1
# ETS2 = target: T8, ETS2 (Homo sapiens, UniProt P15036 1-469); details: protein: recombinant; tags: N-terminal GST; dsDNA, one strand shown
# T8 sequence: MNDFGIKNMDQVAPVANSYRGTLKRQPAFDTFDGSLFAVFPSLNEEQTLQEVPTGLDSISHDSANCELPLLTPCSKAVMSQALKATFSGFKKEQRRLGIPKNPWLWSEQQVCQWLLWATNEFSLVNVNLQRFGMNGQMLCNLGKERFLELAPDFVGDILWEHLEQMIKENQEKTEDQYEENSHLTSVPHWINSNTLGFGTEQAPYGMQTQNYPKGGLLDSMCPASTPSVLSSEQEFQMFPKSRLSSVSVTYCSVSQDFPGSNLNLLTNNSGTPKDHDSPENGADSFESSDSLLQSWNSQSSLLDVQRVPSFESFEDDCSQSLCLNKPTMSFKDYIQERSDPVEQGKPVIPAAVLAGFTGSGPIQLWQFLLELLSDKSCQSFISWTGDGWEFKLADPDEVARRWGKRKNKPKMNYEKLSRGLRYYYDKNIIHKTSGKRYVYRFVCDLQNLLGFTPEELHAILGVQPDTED
# Outline: as §1
# SPDEF = target: T9, SPDEF (Homo sapiens, UniProt O95238 1-335); details: protein: recombinant; tags: N-terminal GST; dsDNA, one strand shown
# T9 sequence: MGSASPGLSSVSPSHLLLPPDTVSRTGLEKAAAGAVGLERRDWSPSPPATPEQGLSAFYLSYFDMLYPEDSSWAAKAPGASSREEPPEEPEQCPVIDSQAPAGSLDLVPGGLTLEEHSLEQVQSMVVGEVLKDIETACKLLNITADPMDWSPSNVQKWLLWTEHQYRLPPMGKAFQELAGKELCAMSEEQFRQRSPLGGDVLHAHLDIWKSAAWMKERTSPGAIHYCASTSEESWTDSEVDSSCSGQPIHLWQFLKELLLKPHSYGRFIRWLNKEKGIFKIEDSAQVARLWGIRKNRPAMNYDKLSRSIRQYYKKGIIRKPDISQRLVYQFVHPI
# Outline: as §1
# ETV7 = target: T10, ETV7 (Homo sapiens, UniProt Q9Y603 1-341); details: protein: recombinant; tags: N-terminal GST; dsDNA, one strand shown
# T10 sequence: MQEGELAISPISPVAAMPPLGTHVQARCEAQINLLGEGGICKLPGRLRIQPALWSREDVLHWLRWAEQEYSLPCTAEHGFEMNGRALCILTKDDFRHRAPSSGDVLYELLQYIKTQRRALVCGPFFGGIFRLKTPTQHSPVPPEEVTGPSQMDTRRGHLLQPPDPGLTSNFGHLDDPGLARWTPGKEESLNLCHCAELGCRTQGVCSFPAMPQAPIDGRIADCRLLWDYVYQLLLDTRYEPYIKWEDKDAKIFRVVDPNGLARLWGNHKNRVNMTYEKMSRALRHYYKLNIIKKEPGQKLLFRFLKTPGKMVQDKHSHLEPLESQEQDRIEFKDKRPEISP
# Outline: as §1
# ELF5 = target: T11, ELF5 (Homo sapiens, UniProt Q9UKW6-2 1-255); details: protein: recombinant; tags: N-terminal GST; dsDNA, one strand shown
# T11 sequence: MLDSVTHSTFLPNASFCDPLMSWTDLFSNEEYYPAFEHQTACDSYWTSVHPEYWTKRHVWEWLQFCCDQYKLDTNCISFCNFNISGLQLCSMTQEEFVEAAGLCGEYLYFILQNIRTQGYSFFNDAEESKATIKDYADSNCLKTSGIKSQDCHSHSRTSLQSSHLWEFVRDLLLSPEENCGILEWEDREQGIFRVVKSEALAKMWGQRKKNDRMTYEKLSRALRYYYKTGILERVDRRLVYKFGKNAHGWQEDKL
# Outline: as §1
# ETV3 = target: T12, ETV3 (Homo sapiens, UniProt P41162-2 1-143); details: protein: recombinant; tags: N-terminal GST; dsDNA, one strand shown
# T12 sequence: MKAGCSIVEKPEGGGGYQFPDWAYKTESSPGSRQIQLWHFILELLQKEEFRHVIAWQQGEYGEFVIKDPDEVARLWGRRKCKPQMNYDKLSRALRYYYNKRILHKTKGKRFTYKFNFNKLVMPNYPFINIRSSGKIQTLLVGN
# Outline: as §1
# ETV6 = ETV6 (Homo sapiens, UniProt P41212 1-452); details: protein: recombinant; tags: N-terminal GST; dsDNA, one strand shown
# Outline: as §1
# ELF4, sequence (Q99607 whole entry): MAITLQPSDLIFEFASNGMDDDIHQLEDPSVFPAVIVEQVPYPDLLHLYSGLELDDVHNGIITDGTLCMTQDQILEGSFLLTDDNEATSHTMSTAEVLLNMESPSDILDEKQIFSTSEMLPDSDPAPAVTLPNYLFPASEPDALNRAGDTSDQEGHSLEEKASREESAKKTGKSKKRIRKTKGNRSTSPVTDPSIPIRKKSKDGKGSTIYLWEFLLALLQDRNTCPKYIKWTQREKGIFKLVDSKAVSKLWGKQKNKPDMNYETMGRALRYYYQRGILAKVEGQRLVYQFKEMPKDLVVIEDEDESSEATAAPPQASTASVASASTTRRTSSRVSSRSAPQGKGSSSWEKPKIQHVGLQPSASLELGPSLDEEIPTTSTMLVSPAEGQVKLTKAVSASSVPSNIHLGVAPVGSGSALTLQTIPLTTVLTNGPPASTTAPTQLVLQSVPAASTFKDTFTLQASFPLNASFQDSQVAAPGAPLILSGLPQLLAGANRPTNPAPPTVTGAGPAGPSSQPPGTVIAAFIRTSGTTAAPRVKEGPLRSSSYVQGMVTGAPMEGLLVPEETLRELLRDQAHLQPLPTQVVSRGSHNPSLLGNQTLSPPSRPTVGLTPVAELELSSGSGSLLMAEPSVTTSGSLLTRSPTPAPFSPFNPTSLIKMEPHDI
# ETV5, sequence (P41161 whole entry): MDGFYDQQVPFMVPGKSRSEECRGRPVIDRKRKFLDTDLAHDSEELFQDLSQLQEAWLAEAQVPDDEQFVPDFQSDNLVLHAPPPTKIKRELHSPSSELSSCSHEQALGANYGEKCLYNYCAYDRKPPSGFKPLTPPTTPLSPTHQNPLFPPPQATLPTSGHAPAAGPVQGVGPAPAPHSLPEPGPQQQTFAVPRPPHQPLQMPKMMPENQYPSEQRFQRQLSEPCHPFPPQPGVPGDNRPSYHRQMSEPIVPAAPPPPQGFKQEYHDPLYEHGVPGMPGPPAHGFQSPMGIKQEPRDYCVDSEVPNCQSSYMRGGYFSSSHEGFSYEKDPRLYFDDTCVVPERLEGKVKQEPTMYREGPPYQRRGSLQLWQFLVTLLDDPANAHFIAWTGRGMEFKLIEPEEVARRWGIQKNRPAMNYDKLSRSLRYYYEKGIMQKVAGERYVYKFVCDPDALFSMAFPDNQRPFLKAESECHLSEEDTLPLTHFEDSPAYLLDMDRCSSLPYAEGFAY
# ETV1, sequence (P50549 whole entry): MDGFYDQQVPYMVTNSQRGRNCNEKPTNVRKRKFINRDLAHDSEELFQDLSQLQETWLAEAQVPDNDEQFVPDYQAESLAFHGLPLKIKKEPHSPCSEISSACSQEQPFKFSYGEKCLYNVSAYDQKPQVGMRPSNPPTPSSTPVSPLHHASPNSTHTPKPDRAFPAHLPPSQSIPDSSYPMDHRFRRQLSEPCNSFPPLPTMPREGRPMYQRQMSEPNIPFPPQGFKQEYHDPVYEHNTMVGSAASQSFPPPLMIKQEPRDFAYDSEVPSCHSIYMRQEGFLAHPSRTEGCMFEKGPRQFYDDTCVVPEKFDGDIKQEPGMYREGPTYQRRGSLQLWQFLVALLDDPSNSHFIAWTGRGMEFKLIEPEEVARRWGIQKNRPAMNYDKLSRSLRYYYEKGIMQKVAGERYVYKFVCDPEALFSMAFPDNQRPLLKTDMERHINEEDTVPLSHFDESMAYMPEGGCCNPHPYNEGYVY
# CRX, sequence (O43186 whole entry): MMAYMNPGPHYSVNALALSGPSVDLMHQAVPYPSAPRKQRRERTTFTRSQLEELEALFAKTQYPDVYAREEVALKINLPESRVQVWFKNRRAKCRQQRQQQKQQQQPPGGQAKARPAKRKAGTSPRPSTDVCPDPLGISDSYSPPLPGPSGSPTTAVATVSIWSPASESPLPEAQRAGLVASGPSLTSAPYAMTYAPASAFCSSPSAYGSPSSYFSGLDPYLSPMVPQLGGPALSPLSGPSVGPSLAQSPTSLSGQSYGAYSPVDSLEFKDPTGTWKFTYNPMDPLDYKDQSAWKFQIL
# HSF1, sequence (Q00613 whole entry): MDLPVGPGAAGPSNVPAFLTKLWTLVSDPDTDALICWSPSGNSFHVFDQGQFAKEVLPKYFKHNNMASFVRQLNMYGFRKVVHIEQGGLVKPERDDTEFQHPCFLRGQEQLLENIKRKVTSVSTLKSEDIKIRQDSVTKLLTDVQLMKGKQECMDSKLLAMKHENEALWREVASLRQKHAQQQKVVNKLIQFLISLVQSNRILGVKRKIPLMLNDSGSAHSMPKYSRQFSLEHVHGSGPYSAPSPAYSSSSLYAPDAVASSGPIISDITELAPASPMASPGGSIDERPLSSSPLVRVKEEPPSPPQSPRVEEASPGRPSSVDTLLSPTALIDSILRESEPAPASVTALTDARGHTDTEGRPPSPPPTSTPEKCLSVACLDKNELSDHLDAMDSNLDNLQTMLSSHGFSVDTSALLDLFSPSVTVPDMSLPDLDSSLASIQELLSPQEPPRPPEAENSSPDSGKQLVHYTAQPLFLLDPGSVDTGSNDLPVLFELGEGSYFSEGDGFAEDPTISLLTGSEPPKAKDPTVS
# ETV6, sequence (P41212 whole entry): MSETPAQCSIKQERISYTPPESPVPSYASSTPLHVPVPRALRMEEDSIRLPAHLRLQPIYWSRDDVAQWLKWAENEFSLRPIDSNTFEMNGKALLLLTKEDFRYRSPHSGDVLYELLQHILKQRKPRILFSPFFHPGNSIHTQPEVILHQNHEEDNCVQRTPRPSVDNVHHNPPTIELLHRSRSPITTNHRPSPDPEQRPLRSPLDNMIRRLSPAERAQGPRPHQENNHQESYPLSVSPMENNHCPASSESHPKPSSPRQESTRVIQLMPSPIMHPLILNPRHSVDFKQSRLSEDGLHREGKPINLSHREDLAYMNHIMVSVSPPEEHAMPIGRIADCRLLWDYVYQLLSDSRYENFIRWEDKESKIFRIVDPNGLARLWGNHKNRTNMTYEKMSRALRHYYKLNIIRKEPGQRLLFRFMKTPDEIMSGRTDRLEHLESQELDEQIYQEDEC
sequence,measurement,setting,value
TTCGCA,binding signal,FEV,"1.4 fold enrichment (6-mer frequency, TF over GST control)"
same,binding signal,ETV5,"1.15 fold enrichment (6-mer frequency, TF over GST control)"
same,binding signal,HSF1,"1.31 fold enrichment (6-mer frequency, TF over GST control)"
same,binding signal,SPIC,"1.32 fold enrichment (6-mer frequency, TF over GST control)"
same,binding signal,ELF4,"1.26 fold enrichment (6-mer frequency, TF over GST control)"
same,binding signal,ELK4,"1.2 fold enrichment (6-mer frequency, TF over GST control)"
same,binding signal,ETV2,"1.34 fold enrichment (6-mer frequency, TF over GST control)"
same,binding signal,ELF3,"1.11 fold enrichment (6-mer frequency, TF over GST control)"
same,binding signal,CRX,"1.28 fold enrichment (6-mer frequency, TF over GST control)"
same,binding signal,ETV1,"1.32 fold enrichment (6-mer frequency, TF over GST control)"
same,binding signal,ERF,"1.46 fold enrichment (6-mer frequency, TF over GST control)"
same,binding signal,ETV3L,"1.32 fold enrichment (6-mer frequency, TF over GST control)"
same,binding signal,ETS2,"1.18 fold enrichment (6-mer frequency, TF over GST control)"
same,binding signal,SPDEF,"1.31 fold enrichment (6-mer frequency, TF over GST control)"
same,binding signal,ETV7,"1.26 fold enrichment (6-mer frequency, TF over GST control)"
same,binding signal,ELF5,"1.27 fold enrichment (6-mer frequency, TF over GST control)"
same,binding signal,ETV3,"1.34 fold enrichment (6-mer frequency, TF over GST control)"
same,binding signal,ETV6,"1.22 fold enrichment (6-mer frequency, TF over GST control)"
